According to PubChem BioAssay (Tox21):
Inconclusive results are not listed. Calls of active or inactive are those of the source. The call rests on the fitted dose curve; in most records, active means well fitted activation curve with a large enough effect in the signal ratio in the repeat runs (not every such curve was filed as active); inconclusive means weak or mixed curves; inactive means flat fitted curve, though single readings scatter; the % refers to the signal ratio.

Assay: qHTS assay to identify small molecule agonists of the hypoxia (HIF-1) signaling pathway (AID 1224846)
Settings: HRE-bla ME-180 cells, beta-lactamase ratio, 17 h; series mostly up to 76.8 µM
Description: U.S. Tox21 Program National Center for Advancing Translational Sciences [NCATS] NIH Chemical Genomics Center [NCGC] U.S. Environmental Protection Agency [EPA] National Institutes of Environmental Health Sciences [NIEHS] National Toxicology Program [NTP] U.S. Food and Drug Administration [FDA] Tox21 Assay Overview: Hypoxia-inducible factor-1 (HIF-1) is the major hypoxia-regulated transcription factor that controls cellular responses to low oxygen concentration. HIF-1 is composed of two subunits: hypoxia responsive HIF-1-alpha and constitutively expressed HIF-1-beta, which is also known as aryl hydrocarbon receptor nuclear translocator. During hypoxic conditions, HIF-1-alpha heterodimerizes with HIF-1-beta and translocates into the nucleus where the HIF-1 complex binds to the hypoxia-response element (HRE) and activates expression of target genes such as VEGF (vascular endothelial growth factor). The HIF-1 pathway is essential to normal growth and development, and is involved in the pathophysiology of cancer, inflammation, and ischemia. Using a beta-lactamase reporter-gene under control of the hypoxia response element, a cell-based assay [CellSensor(TM) HRE-bla ME-180 from Life Technologies, Carlsbad, CA] was used to measure hypoxia-induced signaling. Tox21 10K library compounds were measured for their ability to induce the reporter gene activity.
Tox21 Assay Protocol Summary: HRE-bla ME-180 cells were dispensed at 2,000 cells per well in 6 uL of assay medium containing 0.5% dialyzed FBS into black wall/clear-bottom 1536-well plates using a Multidrop Combi (Thermo Scientific, Waltham, MA) dispenser. After the assay plates were incubated at 37C and 5% CO2 for 5 hrs, 23 nL of compounds dissolved in DMSO, positive controls or DMSO only was transferred to each well of the assay plate using a Pintool station (Kalypsys, San Diego, CA). The assay plates were incubated at 37C and 5% CO2 for 17 hrs. One uL of LiveBLAzerTM B/G FRET substrate (CCF4-AM) (Life Technologies) was added to each well using a Flying Reagent Dispenser (Aurora Discovery, San Diego, CA).
On the % scale 0 is the no-effect control and ±100 the full control effect.

| Structure (SMILES) | outcome | activation |
| --- | --- | --- |
| Cc1ccc(C(=O)O)cc1[N+](=O)[O-] | inactive |  |
| OCC1(CO)COCOC1 | inactive |  |
| COc1cc(/C=C/C(N)=O)cc(OC)c1OC | inactive |  |
| CN1C[C@@H]2C[C@H]1CN2c1cc2c(cc1F)c(=O)c(C(=O)O)cn2C1CC1 |  | -0.622% [at 15.8 µM] (inactive) |
| O=C(CN1CCNCC1)NC1CCCCC1 | inactive |  |
| O=[N+]([O-])c1c(Cl)cc(Cl)cc1Cl | inactive |  |
| C=CCN1C[C@H](C(=O)N(CCCN(C)C)C(=O)NCC)C[C@@H]2c3cccc4[nH]cc(c34)C[C@H]21 | inactive |  |
| CC(C)CCOC(=O)c1ccccc1 | inactive |  |
| CC1CCc2c(N3CCC(O)CC3)c(F)cc3c(=O)c(C(=O)O)cn1c23 (stereo not given) | inactive |  |
| C=CCCCCCCCCC(=O)OCCCC | inactive |  |
| CC(C)c1ccc(C=O)cc1 | inactive |  |
| CO/N=C(/C(=O)N[C@@H]1C(=O)N2C(C(=O)[O-])=C(C[n+]3ccn4ncccc43)CS[C@H]12)c1nsc(N)n1 | inactive |  |
| NCCOCCN | inactive |  |
| CC(O)CC(C)O (stereo not given) | inactive |  |
| O=C1OCCO1 | inactive |  |
| C=CCOC(=O)CCCCCC | inactive |  |
| CC(=O)O[C@@H]1CC2CCC1(C)C2(C)C (stereo not given in full) | inactive |  |
| CC(=O)CCC1=C(C)CCCC1(C)C | inactive |  |
| CC(C)Cn1cnc2c1c(=O)n(C)c(=O)n2C | inactive |  |
| CCC/C=C(\C=O)CC | inactive |  |

| Structure (SMILES) | outcome | activation |
| --- | --- | --- |
| C/C=C(\C)C(C)=O | inactive |  |
| Cn1nnc2c(C(N)=O)ncn2c1=O | inactive |  |
| CNCCS(=O)(=O)O | inactive |  |
| N#Cc1ccccc1O | inactive |  |
| O=Cc1cc2ccccc2o1 | inactive |  |
| CCCSSCCC | inactive |  |
| Nc1nc(-c2ccccc2)c(Br)c(=O)[nH]1 | inactive |  |
| O=S(=O)(O)c1ccc2c(N=Nc3ccc(S(=O)(=O)O)c4ccccc34)c(O)c(S(=O)(=O)O)cc2c1 |  | -0.322% [at 7.01 µM] (inactive) |
| C=C(C)C1CC=C(C)C(=O)C1 (stereo not given) | inactive |  |
| CC(C)C[C@@H]1[C@H](c2ccccc2)OC(=O)N1CCCN1CCCCCC1 | inactive |  |
| N[C@@H](Cc1ccc(O)cc1)C(=O)O |  | -0.522% [at 7.01 µM] (inactive) |
| CCCC(=O)OCCC(C)CCC=C(C)C (stereo not given) | inactive |  |
| CC(C)NCC(O)c1ccc2ccccc2c1 (stereo not given) | inactive |  |
| CC(C)CO | inactive |  |
| c1ccc(-c2nn[nH]n2)cc1 | inactive |  |
| CC/C(C)=N\O[Si](C)(O/N=C(\C)CC)O/N=C(\C)CC | inactive |  |
| CC(C)C1OCCN1CCOC(=O)NCCCCCCNC(=O)OCCN1CCOC1C(C)C (stereo not given) | inactive |  |
| CC(C)NC(=O)c1ccc(C=O)cc1 | inactive |  |
| CCCCOC(=O)C(C)O (stereo not given) | inactive |  |
| Cc1c(Cl)cccc1Cl | inactive |  |
